High-throughput results (PubChem)
In the library only some 8% were active in any assay of this set; here they are far more common.
RORgamma inh: qHTS for inhibitors of ROR gamma transcriptional activity; Drosophila S2 Gal4-RORgamma UAS-luciferase reporter, 20 h; Potency, µM (titrated, usually from 53.6 µM), actives largely listed as inhibitors; actives 5.4% (n = 310,000); further: nearly all actives have a fitted effect of over 60% in size
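Schneider cells (Drosophila), stable Gal4 DBD–ROR gamma + UAS-luc; 1 hr cmpd preincubation; Cu2+ induction 700 uM final; 20 hr ambient; luminescence.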
ELG1 repair inh: qHTS screen for small molecules that inhibit ELG1-dependent DNA repair in human embryonic kidney (HEK293T) cells expressing luciferase-tagged ELG1. HEK293T ELG1-luciferase reporter, luminescence, 16 h; DNA damage induced by 5-fluorouridine. actives 2.3% (n = 330,000). AID 504467, 2011. Potency, µM (top dose mostly 46.1 µM), usual class: inhibitors; further: nearly all actives have a fitted effect of over 55% in size
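Cells (2,000 per well) received 5-fluorouridine plus test compound or DMSO and were incubated 16 hr at 37 °C, 5% CO2. Luciferase activity was read by luminescence 30 min after ONE-Glo addition; signal suppression marked inhibition of damage-induced ELG1 function.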
Gal4-VP16 FLuc: VP16 counterscreen qHTS for inhibitors of ROR gamma transcriptional activity | Drosophila S2 Gal4-VP16 UAS-luciferase, luminescence, 20 h | Potency, µM (doses to about 53.6 µM), hits mostly inhibitors | actives 3.5% (n = 310,000);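 further: Gal4-VP16 expression switched on by copper sulfate through the metallothionein promoter; nearly all actives have a fitted effect of over 50% in size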
Coupling enz: qHTS Assay for Inhibitors of Fructose-1,6-bisphosphate Aldolase from Giardia Lamblia: Coupling assay counterscreen. activity change, negative = inhibition, % at 58.2 µM, hits read low. actives 0.67% (n = 290,000). coupling enzyme system counterscreen, AmpLite Red fluorescence. AID 2472, 2010; in the data active means activity change below about -30%
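Counterscreen lacking aldolase: glyceraldehyde-3-phosphate coupling-enzyme reagent preincubated 10 min at RT with compound (at 57.5 uM final), then substrate/coupling system with AmpLite Red added; fluorescence read at 525/598 nm after 20 min RT.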
TSHR antagonist: Antagonists of the Thyroid Stimulating Hormone Receptor: HTS campaign; Thyrotropin receptor (Homo sapiens), P16473; TSHR-expressing cells, TSH-stimulated cAMP HTRF, 2 h; stronger effect = lower value; activity change, negative = inhibition, % at 11.5 µM; actives 0.2% (n = 330,000); AID 504810, 2011;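 active means activity change below a set negative limit, meaning inhibition stronger than a set level, cut at about -70% in these data; inconclusive means activity change between two set negative limits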
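Freshly harvested TSHR cells receive pin-tooled compound, then EC80 TSH at 4nM final. After 2 hours at 37 deg C, antibody in lysis buffer and cAMP-d2 are added; 30 minutes at ambient temperature precede the HTRF read.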
Each line names hits and unclear results; the compound was inactive in the other large screens. Unless noted, the call rests on the fitted dose curve; in most records, active means well fitted curve in the direction sought with a large enough effect; inconclusive means small, poorly fitted or top-dose-only effect, or another doubt; inactive means no such curve, though single readings can be large; an effect the other way counts as inactive or inconclusive.

O=C(Nc1nc(-c2ccc(F)c(F)c2)cs1)c1ccc(OCC2CCCO2)cc1 (stereo not drawn)	ELG1 repair inh inconclusive
CCCCC(=O)Nc1nnn(CCC)n1	none
COC(CNC(=O)c1ccc2nc(-c3ccccc3)c(-c3ccccc3)nc2c1)OC	ELG1 repair inh inconclusive
CC(C)(C)c1ccc(OCC(=O)NCCN2CCOCC2)cc1	none
O=C(NNC(=O)c1cccnc1SCc1cccc([N+](=O)[O-])c1)c1ccc(F)cc1	RORgamma inh inconclusive, ELG1 repair inh inconclusive, Gal4-VP16 FLuc inconclusive
CCOc1ccc(C(=O)N/N=C/c2cc([N+](=O)[O-])cs2)cc1	none
O=C(NC1CCCC1)c1ccc2nc(-c3ccco3)c(-c3ccco3)nc2c1	ELG1 repair inh inconclusive, Coupling enz -30
COc1ccc(NCC(=O)N/N=C(\C)c2cc3ccccc3o2)cc1	RORgamma inh inconclusive
COc1ccc2cc(-c3cc(C(=O)OCC(=O)NC4CCS(=O)(=O)C4)c4ccccc4n3)ccc2c1 (stereo not drawn)	RORgamma inh 2.8µM, ELG1 repair inh inconclusive, Gal4-VP16 FLuc 1.8µM
CCn1cnc2cc(NCc3ccc(C)cc3)ccc21	RORgamma inh inconclusive, ELG1 repair inh inconclusive, Gal4-VP16 FLuc inconclusive
COC(=O)c1cc(NC(=S)NC(=O)c2ccccc2)ccc1N1CCOCC1	RORgamma inh 17.8µM, ELG1 repair inh inconclusive, Gal4-VP16 FLuc inconclusive (no result: Coupling enz)
Cc1nc(Nc2ccccc2)c2nc(-c3ccccc3)n(CCCN3CCCCC3C)c2n1 (stereo not drawn)	none (no result: ELG1 repair inh, TSHR antagonist)
CC(C)OP(=O)(OC(C)C)/C(C=O)=N\Nc1ccc([N+](=O)[O-])cc1	ELG1 repair inh 23.1µM
CCCC1(C(=O)OCC)NC(c2ccc(OC)cc2OC)C2C(=O)N(c3ccccc3)C(=O)C21 (stereo not drawn)	ELG1 repair inh 11.6µM
Cc1cc(C)n2nc(C(=O)N/N=C/c3c4ccccc4cc4ccccc34)nc2n1	RORgamma inh 35.5µM, ELG1 repair inh inconclusive, Gal4-VP16 FLuc 17.8µM
COc1ccc(/C=C/C(=O)NC(=S)Nc2ccccn2)cc1	RORgamma inh inconclusive, ELG1 repair inh inconclusive
O=C(COC(=O)CNC(=O)c1cccc(Br)c1)Nc1nnc(-c2ccccc2)o1	none (no result: RORgamma inh, Gal4-VP16 FLuc, Coupling enz)
COc1ccc(CNC(=S)Nc2cccc(C)c2)cc1	RORgamma inh 10µM, Gal4-VP16 FLuc 20µM
CCOc1ccc2c(c1)C(=NNC(=O)c1ccncc1)c1cc(OCC)ccc1-2	RORgamma inh 1.1µM, ELG1 repair inh inconclusive, Gal4-VP16 FLuc 0.89µM
C=CCNc1nc(C(F)(F)F)nc2c1nnn2Cc1ccccc1Cl	RORgamma inh inconclusive, Gal4-VP16 FLuc inconclusive
CCn1c(C(C)NC(=O)c2ccc(Cl)cc2)n[nH]c1=S (stereo not drawn)	RORgamma inh 7.08µM
CC(=O)NCCNc1ncnc2ccc(-c3c(C)noc3C)cc12	RORgamma inh 11µM, Gal4-VP16 FLuc inconclusive (no result: ELG1 repair inh, TSHR antagonist)
N#Cc1c(NC(=O)CSc2ncn[nH]2)sc2c1CCCC2	RORgamma inh 0.32µM, Gal4-VP16 FLuc 0.11µM
COc1ccc(NC(=O)c2cc(CC(C)C)nc3ccccc23)cc1	RORgamma inh inconclusive, ELG1 repair inh 23µM
O=C(CSc1nnnn1C1CC1)Nc1ccc(S(=O)(=O)N2CCOCC2)cc1	none (no result: RORgamma inh, Gal4-VP16 FLuc, Coupling enz)
Oc1cccc(C=NCc2ccccc2)c1O	ELG1 repair inh inconclusive, Coupling enz -37.0
c1ccc(CCNc2ccnc3cc4ccccc4cc23)cc1	RORgamma inh inconclusive, ELG1 repair inh inconclusive, Gal4-VP16 FLuc inconclusive, Coupling enz -44
C[C@@H]1NC(=O)[C@@H](C)COC(=O)[C@H](C)NC(=O)[C@@H](C)COC1=O	none (no result: ELG1 repair inh, TSHR antagonist)
Cc1ccc(S(=O)(=O)N2[C@@H](c3ccc(F)cc3)C(C(=O)O)=CC[C@H]2c2cccs2)cc1	none (no result: RORgamma inh, Gal4-VP16 FLuc, Coupling enz)
O=S(=O)(Nc1ncccn1)c1cc(Cl)ccc1Cl	none
N#Cc1nc(NCCCCO)nc(Nc2ccccc2)n1	none (no result: RORgamma inh, ELG1 repair inh, TSHR antagonist)
